Data on five compounds can be found in PubChem BioAssay (EPA / NIEHS).

Records with an inconclusive call do not appear. The source made the active and inactive calls. The calls were made as follows, unless noted: active = hit-call score of the fitted dose curve at least 0.9, where 1 is the maximum; inconclusive = response in the unintended direction; inactive = score below 0.9.

Usually AC50 stands for the midpoint of the concentration-response curve, whichever way the signal moves.

The nature of assay [1]: ATG_TCF_b_cat_CIS: Attagene CIS-FACTORIAL HepG2 Assay for human T-Cell-Factor with beta-catenin (TCF/b-cat) (AID 2282965; active = hit-call score of the fitted dose curve at least 0.9, where 1 is the maximum; inactive = score below 0.9). Particulars: HepG2 TCF/beta-catenin cis-reporter transcription, actives raise or lower the signal. The method in brief: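 Endogenous transcription factor activity is captured through cis-promoter reporter constructs transiently introduced into human HepG2 liver cells. Induced reporter mRNA is measured after 24 h and fitted bidirectionally relative to DMSO.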

The nature of assay [2]: ATG_TAL_CIS: Attagene CIS-FACTORIAL HepG2 Assay for human TAL Basal Promoter (AID 2282966; active = hit-call score of the fitted dose curve at least 0.9, where 1 is the maximum; inactive = score below 0.9;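 also: background control endpoint measuring basal TAL promoter reporter mRNA not a specific factor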). The settings on record: HepG2 Attagene cis-factorial TAL promoter reporter; actives raise or lower the signal. The method in brief: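 Endogenous transcription-factor activity is sensed in HepG2 cells through transfected cis-promoter reporter constructs. After 24 h dosing, reporter transcripts are quantified by RT-PCR and capillary electrophoresis. Gain or loss of signal is fitted relative to DMSO.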

Assay [3] in a line: ATG_TGFb_CIS: Attagene CIS-FACTORIAL HepG2 Assay for human Transforming Growth Factor (TGF) (AID 2282967; active = hit-call score of the fitted dose curve at least 0.9, where 1 is the maximum; inactive = score below 0.9). The settings on record: HepG2 Attagene CIS TGFb reporter, mRNA transcription; actives raise or lower the signal. The method in brief: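 HepG2 cells transiently transfected with cis-promoter-driven multiple reporter units measure endogenous TF activity; reporter mRNA quantified at 24 h by RT-PCR, FAM labeling, HpaI digestion and capillary electrophoresis. Bidirectional fit vs DMSO.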

The nature of assay [4]: ATG_VDRE_CIS: Attagene CIS-FACTORIAL HepG2 Assay for human Vitamin D Receptor Element (VDRE) (AID 2282968; active = hit-call score of the fitted dose curve at least 0.9, where 1 is the maximum; inactive = score below 0.9). Particulars: HepG2 VDRE cis-reporter transcription, actives raise or lower the signal. The method in brief: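 Measures endogenous factor activity through cis-element-driven reporter transcripts in transiently transfected HepG2. Cells are treated 24 h; reporter mRNA is quantified by RT-PCR and capillary electrophoresis; fitting is bidirectional.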

The target in assay [5] is Nuclear receptor subfamily 1 group I member 3 (Homo sapiens) (UniProt Q14994). As to the kind of experiment: ATG_CAR_TRANS: Attagene TRANS-FACTORIAL HepG2 Assay for human Constitutive Androstane Receptor (CAR) (AID 2282969).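 Also: activators raise reporter mRNA above DMSO so AC50 marks induction.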 Particulars: HepG2 Attagene TRANS-FACTORIAL CAR reporter. The gist of the method: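 Signal is reporter mRNA induction relative to DMSO, measured 24 h after dosing by RT-PCR with fluorescent primer extension and capillary electrophoresis. Human HepG2 liver cells carried transiently transfected chimeric NR-Gal4/GAL4-UAS reporter constructs.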
Chain of Nuclear receptor subfamily 1 group I member 3 (Homo sapiens) (Q14994 whole entry, looked up, the tested form may be a part): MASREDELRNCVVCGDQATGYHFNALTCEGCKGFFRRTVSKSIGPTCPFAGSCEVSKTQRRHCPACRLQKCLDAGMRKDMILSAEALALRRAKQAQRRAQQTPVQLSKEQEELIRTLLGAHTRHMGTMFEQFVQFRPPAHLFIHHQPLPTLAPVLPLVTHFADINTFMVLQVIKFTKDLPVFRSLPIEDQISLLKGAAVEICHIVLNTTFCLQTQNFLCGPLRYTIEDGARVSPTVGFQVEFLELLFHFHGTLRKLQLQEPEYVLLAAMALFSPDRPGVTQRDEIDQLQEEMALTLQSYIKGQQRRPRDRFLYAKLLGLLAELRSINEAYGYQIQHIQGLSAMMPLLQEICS

The target in assay [6] is Estrogen receptor (Homo sapiens) (UniProt P03372). As to the kind of experiment: ATG_ERa_TRANS: Attagene TRANS-FACTORIAL HepG2 Assay for human Estrogen Receptor alpha (ERa) (AID 2282970). The settings on record: HepG2 Attagene TRANS ERa GAL4 reporter, mRNA. The method in brief: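 Transfected HepG2 cells carrying GAL4-UAS-driven reporter units were dosed for 24 hours. Total RNA was reverse-transcribed, reporter sequences PCR-amplified, FAM-labelled, HpaI-digested and resolved by capillary electrophoresis. Increases over DMSO control defined activity.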
Chain of Estrogen receptor (Homo sapiens) (P03372 whole entry, looked up, the tested form may be a part): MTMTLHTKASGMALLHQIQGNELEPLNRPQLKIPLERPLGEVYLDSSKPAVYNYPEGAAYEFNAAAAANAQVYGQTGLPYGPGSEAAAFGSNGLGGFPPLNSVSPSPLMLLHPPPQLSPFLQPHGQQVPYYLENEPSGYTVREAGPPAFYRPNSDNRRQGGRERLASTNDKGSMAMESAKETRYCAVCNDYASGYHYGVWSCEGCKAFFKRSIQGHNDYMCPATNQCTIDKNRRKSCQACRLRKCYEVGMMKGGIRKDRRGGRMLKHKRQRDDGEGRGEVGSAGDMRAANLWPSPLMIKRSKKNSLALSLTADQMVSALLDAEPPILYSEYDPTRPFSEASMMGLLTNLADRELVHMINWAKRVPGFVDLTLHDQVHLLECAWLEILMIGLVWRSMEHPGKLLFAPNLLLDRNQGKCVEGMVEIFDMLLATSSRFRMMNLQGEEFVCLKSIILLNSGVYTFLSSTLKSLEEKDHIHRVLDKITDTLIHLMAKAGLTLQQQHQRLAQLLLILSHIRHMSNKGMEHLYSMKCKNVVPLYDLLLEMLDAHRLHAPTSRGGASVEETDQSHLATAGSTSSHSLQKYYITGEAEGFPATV

Assay [7] has as its target X-box-binding protein 1 (Homo sapiens) (UniProt P17861). As to the kind of experiment: ATG_Xbp1_CIS: Attagene CIS-FACTORIAL HepG2 Assay for human X-box Binding Protein 1 (XBP1) (AID 2282972; active = hit-call score of the fitted dose curve at least 0.9, where 1 is the maximum; inactive = score below 0.9). The settings on record: HepG2 XBP1 cis-element reporter, Attagene multiplex; actives raise or lower the signal. The gist of the method: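 Changes in reporter transcript abundance, read by RT-PCR and capillary electrophoresis, reflect endogenous transcription factor activity. Transfected HepG2 cells received compound for 24 hours; DMSO defined baseline for bidirectional analysis.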

The target in assay [8] is Androgen receptor (Homo sapiens) (UniProt P10275). As to the kind of experiment: ATG_AR_TRANS: Attagene TRANS-FACTORIAL HepG2 Assay for human Androgen Receptor (AR) (AID 2282973). The settings on record: HepG2 Attagene TRANS-FACTORIAL AR reporter transcription. The method in brief: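 Transfected HepG2, 24 h treatment, chimeric NR-Gal4 driving GAL4-UAS reporters. mRNA induction by RT-PCR/capillary electrophoresis fluorescence; DMSO as negative control and baseline.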
Chain of Androgen receptor (Homo sapiens) (P10275 whole entry, looked up, the tested form may be a part): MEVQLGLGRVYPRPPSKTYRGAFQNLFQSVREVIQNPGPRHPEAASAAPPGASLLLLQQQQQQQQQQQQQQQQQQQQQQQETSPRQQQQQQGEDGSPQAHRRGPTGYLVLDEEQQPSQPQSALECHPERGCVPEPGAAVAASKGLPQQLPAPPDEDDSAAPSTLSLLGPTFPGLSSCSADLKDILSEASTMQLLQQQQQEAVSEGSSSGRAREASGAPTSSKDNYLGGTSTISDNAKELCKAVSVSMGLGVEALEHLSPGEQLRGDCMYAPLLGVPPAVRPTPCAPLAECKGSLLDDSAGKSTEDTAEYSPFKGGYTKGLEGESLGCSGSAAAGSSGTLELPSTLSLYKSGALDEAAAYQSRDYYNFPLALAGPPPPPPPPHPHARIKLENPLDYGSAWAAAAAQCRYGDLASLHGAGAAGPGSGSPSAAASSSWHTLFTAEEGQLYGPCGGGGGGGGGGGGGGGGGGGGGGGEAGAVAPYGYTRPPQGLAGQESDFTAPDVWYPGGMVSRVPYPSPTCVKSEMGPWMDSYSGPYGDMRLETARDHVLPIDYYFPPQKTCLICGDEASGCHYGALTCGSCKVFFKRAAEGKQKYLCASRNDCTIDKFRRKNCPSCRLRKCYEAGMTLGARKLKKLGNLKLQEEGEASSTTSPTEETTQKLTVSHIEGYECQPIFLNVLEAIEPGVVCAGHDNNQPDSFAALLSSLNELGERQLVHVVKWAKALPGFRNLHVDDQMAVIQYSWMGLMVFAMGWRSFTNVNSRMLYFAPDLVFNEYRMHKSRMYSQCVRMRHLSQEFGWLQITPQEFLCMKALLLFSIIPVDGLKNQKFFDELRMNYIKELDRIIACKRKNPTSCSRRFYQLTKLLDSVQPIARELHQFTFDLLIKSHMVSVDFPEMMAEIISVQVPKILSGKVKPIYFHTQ

Assay [9] addresses Glucocorticoid receptor (Homo sapiens) (UniProt P04150). The experiment in a line: ATG_GR_TRANS: Attagene TRANS-FACTORIAL HepG2 Assay for human Glucocorticoid Receptor (GR) (AID 2282978).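 Also: activators score as hits since higher reporter transcript over DMSO is fitted.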 Particulars: HepG2 Attagene TRANS GR reporter, mRNA transcription. The gist of the method: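 Transient MRTU transfection of HepG2 (GAL4-UAS reporters, exogenous NR-GAL4 chimeras), 24 h dosing. Readout: reporter transcript via RT-PCR + capillary electrophoresis fluorescence. Positive direction vs DMSO baseline.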

Assay [10] addresses Bile acid receptor (Homo sapiens) (UniProt Q96RI1). The experiment in a line: ATG_FXR_TRANS: Attagene TRANS-FACTORIAL HepG2 Assay for Farnesoid X Receptor (FXR) (AID 2282979).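 Also: hits raise reporter mRNA above DMSO so AC50 marks FXR activation.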 Particulars: HepG2 Attagene TRANS FXR-GAL4 reporter transcription. The method in brief:
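Chimeric FXR-GAL4 activity in transiently transfected human HepG2 liver cells is scored as induction of reporter mRNA after 24 h of dosing. Detection uses RT-PCR with fluorescent labelling and capillary electrophoresis, with DMSO serving as baseline.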

Assay [11] deals with Oxysterols receptor LXR-alpha (Homo sapiens) (UniProt Q13133). As to the kind of experiment: ATG_LXRa_TRANS: Attagene TRANS-FACTORIAL HepG2 Assay for human Liver X Receptor alpha (LXRa) (AID 2282980). The settings on record: HepG2 Attagene TRANS reporter, LXRa transactivation. The gist of the method: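 Transient HepG2 transfectants, 24 h dosing, RT-PCR/CE mRNA reporter quantitation; gain-of-signal vs DMSO.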

Assay [12] addresses Oxysterols receptor LXR-beta (Homo sapiens) (UniProt P55055). As to the kind of experiment: ATG_LXRb_TRANS: Attagene TRANS-FACTORIAL HepG2 Assay for human Liver X Receptor beta (LXRb) (AID 2282981). The settings on record: HepG2 Attagene TRANS GAL4-LXRb reporter, mRNA. The method in brief: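 After 24 h of chemical treatment, transfected HepG2 cells yield total RNA; reporter cDNA is PCR-amplified, FAM-labelled, HpaI-cut and run on capillary electrophoresis. Signal reflects chimeric LXRb-Gal4 activity on GAL4-UAS reporters.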

Assay [13] is described as follows: ATG_M_06_TRANS: Attagene TRANS-FACTORIAL HepG2 Assay for M06 Transcription Factor (Internal Marker) (AID 2282983). The settings on record: HepG2 Attagene TRANS M06 internal marker reporter. The method in brief: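 Human liver HepG2 cells bearing transiently transfected chimeric NR-GAL4 reporter units were treated with chemicals for 24 h. Total RNA was reverse-transcribed, reporter sequences amplified and labelled, then quantified by capillary electrophoresis. Activity was fitted upward relative to DMSO.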

Assay [14] is described as follows: ATG_M_32_TRANS: Attagene TRANS-FACTORIAL HepG2 Assay for M32 Transcription Factor (Internal Marker) (AID 2282984).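 Also: transcript level of a background control reporter unit measured by RT-PCR and capillary electrophoresis.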 The settings on record: HepG2 Attagene TRANS M32 internal marker reporter. The gist of the method:
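Cell-based TRANS-format assay in HepG2: exogenous chimeric GAL4 reporter units transiently expressed, compounds applied 24 h. Reporter mRNA detected by RT-PCR plus capillary electrophoresis; this readout is an internal background marker.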

For assay [15], the target named is Steroid hormone receptor ERR1 (Homo sapiens) (UniProt P11474). The experiment in a line: ATG_ERRa_TRANS: Attagene TRANS-FACTORIAL HepG2 Assay for human Estrogen-Related Receptor alpha (ERRa) (AID 2282971). The settings on record: HepG2 Attagene TRANS reporter, ERRa transactivation. The gist of the method:
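HepG2 cells were transiently transfected with multiple GAL4-UAS reporter units, then dosed with compound for 24 h. Total RNA was reverse-transcribed, reporter cDNA PCR-amplified and fluorescently labelled, and fragments resolved by capillary electrophoresis; induction was compared with DMSO.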

A short description of assay [16]: ATG_GAL4_TRANS: Attagene TRANS-FACTORIAL HepG2 Assay for GAL4 (Internal Marker) (AID 2282976). Particulars: HepG2 Attagene TRANS GAL4 internal marker reporter. The gist of the method:
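Fluorescence from capillary electrophoresis of labelled RT-PCR products quantifies reporter mRNA induction after 24 h dosing of HepG2 cells carrying transfected GAL4-UAS reporter transcription units. Vehicle DMSO serves as baseline.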

Assay [17] concerns the target Nuclear receptor subfamily 4 group A member 2 (Homo sapiens) (UniProt P43354). As to the kind of experiment: ATG_NURR1_TRANS: Attagene TRANS-FACTORIAL HepG2 Assay for human Nuclear Receptor Related Protein 1 (NURR1) (AID 2282985). The settings on record: HepG2 Attagene TRANS reporter, mRNA readout. The gist of the method:
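Measures transcriptional activation by an exogenous NR-Gal4 chimera in transfected HepG2 liver cells. After 24 h, reporter RNA is reverse-transcribed, amplified and resolved by capillary electrophoresis; DMSO defines baseline.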

Chain of Glucocorticoid receptor (Homo sapiens) (P04150 whole entry, looked up, the tested form may be a part): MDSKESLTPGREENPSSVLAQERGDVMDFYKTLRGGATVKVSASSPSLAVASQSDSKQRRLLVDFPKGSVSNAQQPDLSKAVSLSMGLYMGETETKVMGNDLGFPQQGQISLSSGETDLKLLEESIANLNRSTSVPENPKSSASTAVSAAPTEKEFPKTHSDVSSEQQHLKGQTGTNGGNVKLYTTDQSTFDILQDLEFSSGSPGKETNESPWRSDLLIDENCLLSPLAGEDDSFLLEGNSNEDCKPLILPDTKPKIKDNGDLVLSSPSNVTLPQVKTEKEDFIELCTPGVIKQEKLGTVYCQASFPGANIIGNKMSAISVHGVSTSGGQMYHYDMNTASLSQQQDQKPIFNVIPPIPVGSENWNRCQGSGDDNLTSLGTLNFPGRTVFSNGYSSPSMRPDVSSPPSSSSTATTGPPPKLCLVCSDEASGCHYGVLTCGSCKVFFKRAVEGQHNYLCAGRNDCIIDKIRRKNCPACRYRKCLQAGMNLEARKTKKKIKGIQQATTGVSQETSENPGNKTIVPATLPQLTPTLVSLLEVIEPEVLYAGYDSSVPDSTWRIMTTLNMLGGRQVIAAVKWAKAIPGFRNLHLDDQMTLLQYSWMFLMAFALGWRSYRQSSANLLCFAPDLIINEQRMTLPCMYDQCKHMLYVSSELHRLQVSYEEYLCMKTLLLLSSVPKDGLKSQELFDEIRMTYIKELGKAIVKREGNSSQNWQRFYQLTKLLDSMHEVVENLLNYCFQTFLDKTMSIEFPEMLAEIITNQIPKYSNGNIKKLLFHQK
Chain of X-box-binding protein 1 (Homo sapiens) (P17861 whole entry, looked up): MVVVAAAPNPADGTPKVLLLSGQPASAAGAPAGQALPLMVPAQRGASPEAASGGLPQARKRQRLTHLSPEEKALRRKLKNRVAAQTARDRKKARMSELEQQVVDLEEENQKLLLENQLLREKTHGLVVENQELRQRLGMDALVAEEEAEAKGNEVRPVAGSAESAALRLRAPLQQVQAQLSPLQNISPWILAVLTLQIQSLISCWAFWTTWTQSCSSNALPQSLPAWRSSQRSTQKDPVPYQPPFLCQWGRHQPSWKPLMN
Chain of Bile acid receptor (Homo sapiens) (Q96RI1 whole entry, looked up, the tested form may be a part): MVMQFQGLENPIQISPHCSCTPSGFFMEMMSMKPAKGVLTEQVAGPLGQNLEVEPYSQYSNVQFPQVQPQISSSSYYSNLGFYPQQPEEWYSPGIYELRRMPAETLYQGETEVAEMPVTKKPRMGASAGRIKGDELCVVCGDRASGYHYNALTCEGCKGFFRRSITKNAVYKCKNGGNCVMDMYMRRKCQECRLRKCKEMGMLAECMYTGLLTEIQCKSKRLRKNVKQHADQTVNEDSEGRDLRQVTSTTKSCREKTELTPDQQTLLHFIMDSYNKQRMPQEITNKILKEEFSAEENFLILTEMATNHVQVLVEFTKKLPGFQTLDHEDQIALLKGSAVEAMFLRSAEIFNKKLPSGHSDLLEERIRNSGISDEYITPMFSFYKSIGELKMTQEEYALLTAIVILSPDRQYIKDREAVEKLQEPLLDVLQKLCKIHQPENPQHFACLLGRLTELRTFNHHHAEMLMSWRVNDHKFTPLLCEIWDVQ
Chain of Steroid hormone receptor ERR1 (Homo sapiens) (P11474 whole entry, looked up, the tested form may be a part): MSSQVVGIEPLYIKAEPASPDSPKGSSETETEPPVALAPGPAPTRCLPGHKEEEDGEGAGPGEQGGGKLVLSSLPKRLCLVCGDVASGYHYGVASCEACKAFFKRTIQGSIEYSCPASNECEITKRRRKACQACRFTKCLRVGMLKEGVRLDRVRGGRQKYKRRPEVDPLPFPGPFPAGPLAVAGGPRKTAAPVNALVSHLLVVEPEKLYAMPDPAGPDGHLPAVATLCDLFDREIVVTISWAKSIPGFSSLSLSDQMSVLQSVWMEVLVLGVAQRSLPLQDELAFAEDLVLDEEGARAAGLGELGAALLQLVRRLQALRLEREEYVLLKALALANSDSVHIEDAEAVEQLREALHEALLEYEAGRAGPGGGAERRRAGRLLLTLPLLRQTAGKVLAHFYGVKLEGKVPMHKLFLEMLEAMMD
Chain of Oxysterols receptor LXR-beta (Homo sapiens) (P55055 whole entry, looked up, the tested form may be a part): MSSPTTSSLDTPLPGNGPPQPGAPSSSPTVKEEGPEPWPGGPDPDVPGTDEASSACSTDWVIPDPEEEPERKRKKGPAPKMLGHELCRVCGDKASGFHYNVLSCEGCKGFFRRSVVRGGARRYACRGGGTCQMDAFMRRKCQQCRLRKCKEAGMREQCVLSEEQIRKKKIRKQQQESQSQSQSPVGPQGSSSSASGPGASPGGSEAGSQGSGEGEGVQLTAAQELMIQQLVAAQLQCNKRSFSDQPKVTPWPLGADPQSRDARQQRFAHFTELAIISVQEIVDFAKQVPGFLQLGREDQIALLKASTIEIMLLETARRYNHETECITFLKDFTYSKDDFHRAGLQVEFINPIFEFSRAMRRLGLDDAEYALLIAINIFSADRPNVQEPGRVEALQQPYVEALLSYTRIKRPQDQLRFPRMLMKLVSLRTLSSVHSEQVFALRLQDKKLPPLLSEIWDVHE
Chain of Nuclear receptor subfamily 4 group A member 2 (Homo sapiens) (P43354 whole entry, looked up, the tested form may be a part): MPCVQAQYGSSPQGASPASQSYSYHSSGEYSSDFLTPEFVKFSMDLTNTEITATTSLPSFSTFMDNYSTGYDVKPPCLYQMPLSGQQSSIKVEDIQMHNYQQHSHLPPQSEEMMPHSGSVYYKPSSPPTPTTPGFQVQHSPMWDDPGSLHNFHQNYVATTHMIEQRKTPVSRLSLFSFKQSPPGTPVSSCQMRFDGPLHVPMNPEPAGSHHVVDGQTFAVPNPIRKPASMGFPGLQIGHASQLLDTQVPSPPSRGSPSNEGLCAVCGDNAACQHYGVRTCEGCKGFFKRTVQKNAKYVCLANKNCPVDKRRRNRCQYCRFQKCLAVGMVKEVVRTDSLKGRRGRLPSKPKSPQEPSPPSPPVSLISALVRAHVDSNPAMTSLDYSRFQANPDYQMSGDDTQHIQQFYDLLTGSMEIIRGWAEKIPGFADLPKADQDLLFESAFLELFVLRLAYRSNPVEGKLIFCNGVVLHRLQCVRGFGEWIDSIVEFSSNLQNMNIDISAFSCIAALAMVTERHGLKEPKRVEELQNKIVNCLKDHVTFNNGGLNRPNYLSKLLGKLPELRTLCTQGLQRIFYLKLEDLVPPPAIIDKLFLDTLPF

Regarding `CC(=O)c1ccc(-c2ccccc2)cc1`, the result in [1], in assay [2], in [3], in [5], in assay [7] and in assay [8] was inactive. Besides, the call in assay [9], in [10], in [11], in [12], in [13] and in [14] was inactive. Also, the AC50 in assay [4] was 32 µM (active); in [6], 6.19 µM (active).

Turning to `Nc1ccc(Sc2ccc(N)cc2)cc1`, the call in assay [1], in assay [2], in [3], in [5], in assay [15] and in assay [7] was inactive. In addition, the compound was classed as inactive in [9] and in [14]. The concentration at half-maximal activity (AC50) was 62.9 µM (active) in assay [4] and 7.99 µM (active) in [6].

On to `N#Cc1ccc(O)cc1`, for which the outcome in assay [1], in [2], in assay [3], in assay [4], in assay [5] and in [6] was inactive. Besides, the result in [7], in [16], in assay [9], in assay [10], in [13] and in assay [14] was inactive. In addition, the compound was called inactive in assay [17].

Consider `CCN(CC)C1CCCCC1`, for which the call in assay [1], in assay [2], in [3], in [4], in assay [5] and in [6] was inactive. In addition, the result in [15], in assay [7], in assay [9], in assay [13] and in [14] was inactive.

With `CCCCC(CC)COP(=O)(Oc1ccccc1)Oc1ccccc1` (stereo not given), the outcome in assay [1], in assay [2], in [3], in assay [5], in assay [8] and in assay [9] was inactive. Besides, the call in assay [10], in assay [13] and in assay [14] was inactive. The values for the concentration at half-maximal activity (AC50) in [4], in [6] and in assay [7] were 0.866 µM (active), 1.16 µM (active) and 100 µM (active), respectively.
